PubChem BioAssay (NCATS)
Records with an inconclusive call do not appear. A call without a number means that no potency is given here. Unmarked numbers belong to inactive results. Activity calls are given as the source filed them. The call rests on the fitted dose curve; in most records, active means well fitted inhibition curve with a large enough effect; inconclusive means small, poorly fitted or top-dose-only effect; inactive means flat fitted curve, though single readings scatter.

Tests used:
Experiment in all cases: qHTS profiling for inhibitors of Plasmodium falciparum proliferation (AID 504749); further: nearly all actives have a fitted effect of over 60% in size
Settings in all cases: P. falciparum in erythrocytes, SYBR Green DNA, 72 h; series mostly up to 28.7 µM
CP315 = system: CP315
Outline: (§1)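 Three-day growth assay of blood-stage parasites in erythrocytes (0.3% parasitemia, 2.5% hematocrit) at 37 C, 5% CO2, quantified by SYBR Green DNA staining after overnight detergent lysis.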

CP325 = system: CP325
Outline: as §1

CP329 = system: CP329
Outline: as §1

CP335 = system: CP335
Outline: as §1

DFO2036 = system: DFO2036
Outline: as §1

DIV14 = system: DIV14
Outline: as §1

DIV17 = system: DIV17
Outline: as §1

DIV30 = system: DIV30
Outline: as §1

Dd2 = system: Dd2
Outline: as §1

ECU = system: ECU
Outline: as §1
Potency means the concentration at half of the fitted maximal effect.

CN1C[C@H](C(=O)N[C@]2(C)O[C@@]3(O)[C@@H]4CCCN4C(=O)[C@H](Cc4ccccc4)N3C2=O)C=C2c3cccc4[nH]cc(c34)C[C@H]21
Potency (CP315): 12000 nM (active) | Potency (CP325): 6750 nM (active) | Potency (CP329): 15100 nM (active) | Potency (CP335): 675 nM (active) | Potency (DFO2036): 1260 nM (active) | Potency (DIV14): 536 nM (active) | Potency (DIV17): 338 nM (active) | Potency (DIV30): 1690 nM (active) | Potency (Dd2): 141 nM (active) | Potency (ECU): 316 nM (active)

O=C1Nc2ccc(Cl)cc2C(c2ccccc2)=NC1O (stereo not given)
Potency (CP315): inactive | Potency (CP325): inactive | Potency (CP329): inactive | Potency (CP335): inactive | Potency (DFO2036): inactive | Potency (DIV14): inactive | Potency (DIV17): inactive | Potency (DIV30): inactive | Potency (Dd2): inactive | Potency (ECU): inactive

COc1c2c(cc3c1OCO3)CCN(C)C2
Potency (CP315): inactive | Potency (CP325): inactive | Potency (CP329): inactive | Potency (CP335): inactive | Potency (DFO2036): inactive | Potency (DIV14): inactive | Potency (DIV17): inactive | Potency (DIV30): inactive | Potency (Dd2): inactive | Potency (ECU): inactive

CCCCC/C=C\C/C=C\C/C=C\C/C=C\CCCC(=O)NCC(=O)O
activity, negative = inhibition (CP315): -5.37% [at 2.67 µM] | activity, negative = inhibition (CP325): 2.88% [at 2.67 µM] | activity, negative = inhibition (CP329): 5.14% [at 2.67 µM] | activity, negative = inhibition (CP335): 3% [at 2.67 µM] | activity, negative = inhibition (DFO2036): 8.68% [at 2.67 µM] | activity, negative = inhibition (DIV14): 7.6% [at 2.67 µM] | activity, negative = inhibition (DIV17): 1.26% [at 2.67 µM] | activity, negative = inhibition (DIV30): -7.28% [at 2.67 µM] | activity, negative = inhibition (Dd2): 0.222% [at 2.67 µM] | activity, negative = inhibition (ECU): -2.86% [at 2.67 µM]

CNC(C)(C)Cc1ccccc1
Potency (CP315): inactive | Potency (CP325): inactive | Potency (CP329): inactive | Potency (CP335): inactive | Potency (DFO2036): inactive | Potency (DIV14): inactive | Potency (DIV17): inactive | Potency (DIV30): inactive | Potency (Dd2): inactive | Potency (ECU): inactive

CN1C(=O)CCS(=O)(=O)C1c1ccc(Cl)cc1 (stereo not given)
Potency (CP315): inactive | Potency (CP325): inactive | Potency (CP329): inactive | Potency (CP335): inactive | Potency (DFO2036): inactive | Potency (DIV14): inactive | Potency (DIV17): inactive | Potency (DIV30): inactive | Potency (Dd2): inactive | Potency (ECU): inactive

c1ccc2c(c1)sc1ccccc12
Potency (CP315): inactive | Potency (CP325): inactive | Potency (CP329): inactive | Potency (CP335): inactive | Potency (DFO2036): inactive | Potency (DIV14): inactive | Potency (DIV17): inactive | Potency (DIV30): inactive | Potency (Dd2): inactive | Potency (ECU): inactive

O=C1OC(c2ccc(O)c(S(=O)(=O)O)c2)(c2ccc(O)c(S(=O)(=O)O)c2)c2c(Br)c(Br)c(Br)c(Br)c21
Potency (CP315): inactive | Potency (CP325): inactive | Potency (CP329): inactive | Potency (CP335): inactive | Potency (DFO2036): inactive | Potency (DIV14): inactive | Potency (DIV17): inactive | Potency (DIV30): inactive | Potency (Dd2): inactive | Potency (ECU): inactive

C[C@]12CC[C@@H]3c4ccc(OC(=O)N(CCCl)CCCl)cc4CC[C@H]3[C@@H]1CC[C@@H]2O
Potency (CP315): inactive | Potency (CP325): inactive | Potency (CP329): inactive | Potency (CP335): inactive | Potency (DFO2036): inactive | Potency (DIV14): inactive | Potency (DIV17): inactive | Potency (DIV30): inactive | Potency (Dd2): inactive | Potency (ECU): inactive

CCOC(=O)CC(SP(=S)(OC)OC)C(=O)OCC (stereo not given)
Potency (CP315): inactive | Potency (CP325): inactive | Potency (CP329): inactive | Potency (CP335): inactive | Potency (DFO2036): inactive | Potency (DIV14): inactive | Potency (DIV17): inactive | Potency (DIV30): inactive | Potency (Dd2): inactive | Potency (ECU): inactive

O=C(Nc1ccc(Br)cc1)c1cc(Br)cc(Br)c1O
Potency (CP315): inactive | Potency (CP325): inactive | Potency (CP329): inactive | Potency (CP335): inactive | Potency (DFO2036): inactive | Potency (DIV14): inactive | Potency (DIV17): inactive | Potency (DIV30): inactive | Potency (Dd2): inactive | Potency (ECU): inactive

O=C1c2ccccc2C(=O)C1C(=O)C(c1ccccc1)c1ccccc1
Potency (CP315): inactive | Potency (CP325): inactive | Potency (CP329): inactive | Potency (CP335): inactive | Potency (DFO2036): inactive | Potency (DIV14): inactive | Potency (DIV17): inactive | Potency (DIV30): inactive | Potency (Dd2): inactive | Potency (ECU): inactive

NCCc1ccc(O)cc1
Potency (CP315): inactive | Potency (CP325): inactive | Potency (CP329): inactive | Potency (CP335): inactive | Potency (DFO2036): inactive | Potency (DIV14): inactive | Potency (DIV17): inactive | Potency (DIV30): inactive | Potency (Dd2): inactive | Potency (ECU): inactive

O=C1Nc2ccc(Cl)cc2C(c2ccccc2Cl)=NC1O (stereo not given)
Potency (CP315): inactive | Potency (CP325): inactive | Potency (CP329): inactive | Potency (CP335): inactive | Potency (DFO2036): inactive | Potency (DIV14): inactive | Potency (DIV17): inactive | Potency (DIV30): inactive | Potency (Dd2): inactive | Potency (ECU): inactive

CN1C(=O)COc2c(C(=O)NC3CN4CCC3CC4)cc(Cl)cc21 (stereo not given)
Potency (CP315): inactive | Potency (CP325): inactive | Potency (CP329): inactive | Potency (CP335): inactive | Potency (DFO2036): inactive | Potency (DIV14): inactive | Potency (DIV17): inactive | Potency (DIV30): inactive | Potency (Dd2): inactive | Potency (ECU): inactive

CCC1(CC)C(=O)C=CNC1=O
Potency (CP315): inactive | Potency (CP325): inactive | Potency (CP329): inactive | Potency (CP335): inactive | Potency (DFO2036): inactive | Potency (DIV14): inactive | Potency (DIV17): inactive | Potency (DIV30): inactive | Potency (Dd2): inactive | Potency (ECU): inactive

CC(C)=CC1C(C(=O)OCN2C(=O)C3=C(CCCC3)C2=O)C1(C)C (stereo not given)
Potency (CP315): inactive | Potency (CP325): inactive | Potency (CP329): inactive | Potency (CP335): inactive | Potency (DFO2036): inactive | Potency (DIV14): inactive | Potency (DIV17): inactive | Potency (DIV30): inactive | Potency (Dd2): inactive | Potency (ECU): inactive

NC(=O)CS(=O)C(c1ccccc1)c1ccccc1 (stereo not given)
Potency (CP315): inactive | Potency (CP325): inactive | Potency (CP329): inactive | Potency (CP335): inactive | Potency (DFO2036): inactive | Potency (DIV14): inactive | Potency (DIV17): inactive | Potency (DIV30): inactive | Potency (Dd2): inactive | Potency (ECU): inactive

COP(=S)(OC)Oc1ccc(S(=O)(=O)N(C)C)cc1
Potency (CP315): inactive | Potency (CP325): inactive | Potency (CP329): inactive | Potency (CP335): inactive | Potency (DFO2036): inactive | Potency (DIV14): inactive | Potency (DIV17): inactive | Potency (DIV30): inactive | Potency (Dd2): inactive | Potency (ECU): inactive

Nc1ccccc1C(=O)O
Potency (CP315): inactive | Potency (CP325): inactive | Potency (CP329): inactive | Potency (CP335): inactive | Potency (DFO2036): inactive | Potency (DIV14): inactive | Potency (DIV17): inactive | Potency (DIV30): inactive | Potency (Dd2): inactive | Potency (ECU): inactive

Clc1cccc(SC2CCNCC2)n1
Potency (CP315): inactive | Potency (CP325): inactive | Potency (CP329): inactive | Potency (CP335): inactive | Potency (DFO2036): inactive | Potency (DIV14): inactive | Potency (DIV17): inactive | Potency (DIV30): inactive | Potency (Dd2): inactive | Potency (ECU): inactive

O=c1[nH]oc2c1CCNC2
Potency (CP315): inactive | Potency (CP325): inactive | Potency (CP329): inactive | Potency (CP335): inactive | Potency (DFO2036): inactive | Potency (DIV14): inactive | Potency (DIV17): inactive | Potency (DIV30): inactive | Potency (Dd2): inactive | Potency (ECU): inactive

O=c1oc2ccccc2c(O)c1Cc1c(O)c2ccccc2oc1=O
Potency (CP315): inactive | Potency (CP325): inactive | Potency (CP329): inactive | Potency (CP335): inactive | Potency (DFO2036): inactive | Potency (DIV14): inactive | Potency (DIV17): inactive | Potency (DIV30): inactive | Potency (Dd2): inactive | Potency (ECU): inactive

CCCC(C)(COC(N)=O)COC(N)=O
Potency (CP315): inactive | Potency (CP325): inactive | Potency (CP329): inactive | Potency (CP335): inactive | Potency (DFO2036): inactive | Potency (DIV14): inactive | Potency (DIV17): inactive | Potency (DIV30): inactive | Potency (Dd2): inactive | Potency (ECU): inactive

Clc1ccc2c(c1)C(c1ccccc1)=NCc1nncn1-2
Potency (CP315): inactive | Potency (CP325): inactive | Potency (CP329): inactive | Potency (CP335): inactive | Potency (DFO2036): inactive | Potency (DIV14): inactive | Potency (DIV17): inactive | Potency (DIV30): inactive | Potency (Dd2): inactive | Potency (ECU): inactive

CN1C(=O)CC(=O)N(c2ccccc2)c2cc(Cl)ccc21
Potency (CP315): inactive | Potency (CP325): inactive | Potency (CP329): inactive | Potency (CP335): inactive | Potency (DFO2036): inactive | Potency (DIV14): inactive | Potency (DIV17): inactive | Potency (DIV30): inactive | Potency (Dd2): inactive | Potency (ECU): inactive

CN1C(=O)C(O)N=C(c2ccccc2)c2cc(Cl)ccc21 (stereo not given)
Potency (CP315): inactive | Potency (CP325): inactive | Potency (CP329): inactive | Potency (CP335): inactive | Potency (DFO2036): inactive | Potency (DIV14): inactive | Potency (DIV17): inactive | Potency (DIV30): inactive | Potency (Dd2): inactive | Potency (ECU): inactive
